Holding throughout (test): yeast three-hybrid, YBZ-1, SC-Leu-His + 0.5 mM 3-AT, 4 days
Common to all, as to settings: tags: N-Gal4 AD-HA kept; label: inside an RPR1-promoter hybrid RNA with tandem MS2 sites; ssRNA

One experiment addresses PUM1 PUF domain R3-TRF (Homo sapiens, UniProt Q14671 828-1176, C935T;Q939F). The procedure, abridged:
(§1)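 The interaction score is the logarithmic change in variant frequency from input to selection. It uses log2, with a pseudocount of 1 for absent variants, and frequencies came from PCR-amplified, Illumina-sequenced repeat regions. The libraries were Pumilio-1 PUF domains randomized at the three base-contacting residues per repeat, co-expressed with matching RNA elements in strain YBZ-1 (LexA–MS2 coat fusion, HIS3 reporter). Plating lasted four days on SC-Leu (input) or SC-Leu-His + 0.5 mM 3-AT (selection).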

In a further experiment the target is PUM1 PUF domain R3-GPT (Homo sapiens, UniProt Q14671 828-1176, C935G;R936P;Q939T). The procedure, abridged:
as §1

The target of the next experiment is PUM1 PUF domain R3-LWT (Homo sapiens, UniProt Q14671 828-1176, C935L;R936W;Q939T). The gist of the method:
as §1

The next experiment has as its target PUM1 PUF domain R3-EWE (Homo sapiens, UniProt Q14671 828-1176, C935E;R936W;Q939E). The gist of the method:
as §1

The target of a further experiment is PUM1 PUF domain R1-SLR (Homo sapiens, UniProt Q14671 828-1176, R864L;Q867R). The procedure, abridged:
as §1

A further experiment addresses PUM1 PUF domain R5-DRQ (Homo sapiens, UniProt Q14671 828-1176, C1007D). The procedure, abridged: as §1
The target in another experiment is PUM1 PUF domain R5-RQC (Homo sapiens, UniProt Q14671 828-1176, C1007R;R1008Q;Q1011C). The gist of the method:
as §1

In the next experiment the target is PUM1 PUF domain R5-KRP (Homo sapiens, UniProt Q14671 828-1176, C1007K;Q1011P). The gist of the method: as §1
PUM1 PUF domain R5-KRP, sequence (Q14671 828-1176 C1007K/Q1011P): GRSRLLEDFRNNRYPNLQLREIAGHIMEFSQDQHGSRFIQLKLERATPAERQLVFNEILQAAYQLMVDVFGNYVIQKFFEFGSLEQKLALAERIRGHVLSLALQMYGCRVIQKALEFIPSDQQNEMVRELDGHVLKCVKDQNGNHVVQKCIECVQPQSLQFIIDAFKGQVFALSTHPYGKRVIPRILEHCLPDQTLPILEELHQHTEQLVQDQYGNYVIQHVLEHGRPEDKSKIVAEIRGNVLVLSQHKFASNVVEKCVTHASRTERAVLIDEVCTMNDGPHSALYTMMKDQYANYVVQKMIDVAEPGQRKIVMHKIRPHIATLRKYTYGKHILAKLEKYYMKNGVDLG
A further experiment has as its target PUM1 PUF domain R5-CTR (Homo sapiens, UniProt Q14671 828-1176, R1008T;Q1011R). The procedure, abridged: as §1
The target in another experiment is PUM1 PUF domain R5-RFD (Homo sapiens, UniProt Q14671 828-1176, C1007R;R1008F;Q1011D). The gist of the method: as §1
PUM1 PUF domain R5-RFD, sequence (Q14671 828-1176 C1007R/R1008F/Q1011D): as the sequence (Q14671 828-1176 C1007K/Q1011P) above, with K180R, R181F, P184D counted along it
Another experiment deals with PUM1 PUF domain R5-EFR (Homo sapiens, UniProt Q14671 828-1176, C1007E;R1008F;Q1011R). The procedure, abridged: as §1
Another experiment deals with PUM1 PUF domain R7-KRG (Homo sapiens, UniProt Q14671 828-1176, S1079K;N1080R;E1083G). The gist of the method: as §1

PUM1 PUF domain R5-CTR, sequence (Q14671 828-1176 R1008T/Q1011R): as the sequence (Q14671 828-1176 C1007K/Q1011P) above, with K180C, R181T, P184R counted along it
PUM1 PUF domain R5-RQC, sequence (Q14671 828-1176 C1007R/R1008Q/Q1011C): as the sequence (Q14671 828-1176 C1007K/Q1011P) above, with K180R, R181Q, P184C counted along it
PUM1 PUF domain R5-DRQ, sequence (Q14671 828-1176 C1007D): as the sequence (Q14671 828-1176 C1007K/Q1011P) above, with K180D, P184Q counted along it

With “GGCUAGAACUAGUGGAUCCCCCGGCGCCCGGCGGCUCGAGCCCGGGUAAGUGUAAUUAGUCUGCAUGCCGCCGGGCGCCAUGCCUGCAGGUCGACUCUAGAAAACAUG”, the binding signal with PUM1 PUF domain R3-TRF was 0.63 log2 enrichment (interaction score); with PUM1 PUF domain R3-GPT, 2.69 log2 enrichment (interaction score); with PUM1 PUF domain R3-LWT, 4.05 log2 enrichment (interaction score); in the experiment with PUM1 PUF domain R3-EWE, 4.69 log2 enrichment (interaction score).
With “GGCUAGAACUAGUGGAUCCCCCGGCGCCCGGCGGCUCGAGCCCGGGUAAGUGUAAAUCGUCUGCAUGCCGCCGGGCGCCAUGCCUGCAGGUCGACUCUAGAAAACAUG”, in the experiment with PUM1 PUF domain R1-SLR, the binding signal was 3.37 log2 enrichment (interaction score).
For “GGCUAGAACUAGUGGAUCCCCCGGCGCCCGGCGGCUCGAGCCCGGGUAAGUGUCAAUAGUCUGCAUGCCGCCGGGCGCCAUGCCUGCAGGUCGACUCUAGAAAACAUG”, the binding signal in the experiment with PUM1 PUF domain R5-DRQ is 3.34 log2 enrichment (interaction score); in the experiment with PUM1 PUF domain R5-RQC it was 4.74 log2 enrichment (interaction score); with PUM1 PUF domain R5-KRP, 2.24 log2 enrichment (interaction score); in the experiment with PUM1 PUF domain R5-CTR, 4.38 log2 enrichment (interaction score); with PUM1 PUF domain R5-RFD it was 4.17 log2 enrichment (interaction score); with PUM1 PUF domain R5-EFR, 1.31 log2 enrichment (interaction score).
As for “GGCUAGAACUAGUGGAUCCCCCGGCGCCCGGCGGCUCGAGCCCGGGUAAGUCUAAAUAGUCUGCAUGCCGCCGGGCGCCAUGCCUGCAGGUCGACUCUAGAAAACAUG”, in the experiment with PUM1 PUF domain R7-KRG, the binding signal is 2.64 log2 enrichment (interaction score).

Source of the values: paper PMC8384837, “Expanding the binding specificity for RNA recognition by a PUF domain”.
